# Screening results as filed in PubChem BioAssay.
# HT1080NT lethal = qHTS for induction of synthetic lethality in tumor cells producing 2HG: qHTS for the HT-1080-NT fibrosarcoma cell line | HT-1080-NT fibrosarcoma viability, CellTiter-Glo ATP luminescence, 48 h | Potency, µM (series often up to 46.1 µM), inactives show at the highest dose activity, negative = less viability, actives largely listed as cytotoxic | actives 1.6% (n = 360,000) | AID 686970, 2013;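 also: NT is the 2HG producing partner of a matched IDH1 knockdown line; 0% = DMSO-treated cells and -100% = media-only wells without cells; nearly all actives have a fitted effect of over 55% in size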
#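 HT-1080-NT fibrosarcoma cells (2HG-overproducing), 750 cells/well in RPMI with 5% FBS, dosed after 2 h and incubated 48 h at 37C. CellTiter-Glo luminescence normalized to DMSO and no-cell wells; concentration-response curves fitted and classed.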
# HT1080 IDH1KD tx = qHTS for induction of synthetic lethality in tumor cells producing 2HG: qHTS for the HT-1080-IDH1KD cell line. HT-1080 IDH1 knockdown viability, ATP luminescence, 48 h. Potency, µM (doses to about 46.1 µM), inactives show top-dose activity, negative = toxicity, usual class: cytotoxic. actives 2% (n = 360,000);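 also: 0% = DMSO wells and -100% = cell-free medium wells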
#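 Using the IDH1-knockdown HT-1080 line run in the same batch and compound series as the NT line, viability after 48 h at 37 °C was determined by CellTiter-Glo luminescence and expressed as % activity.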
# ATXN viability = Viability Counterscreen for Primary qHTS for Inhibitors of ATXN expression | actives 0.49% (n = 400,000) | Potency, µM (series often up to 56.7 µM), most hits filed as cytotoxic | S2 cells (HEK-293 line with an ATXN2-luciferase reporter) viability, CellTiter-Fluor protease fluorescence, 24 h; also: nearly all actives have a fitted effect of over 40% in size
# ATXN2 expr inh = Primary qHTS for Inhibitors of ATXN expression | HEK-293 ATXN2-luciferase reporter, luminescence, 24 h | Potency, µM (titrated, usually from 57 µM), inactives show at the highest dose activity change, negative = inhibition, hits mostly inhibitors | actives 0.72% (n = 360,000); also: % is scaled to controls: 0 for no effect and ±100 for the full control effect; nearly all actives have a fitted effect of over 55% in size
#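 ATXN2-luciferase reporter cells (luciferase flanked by upstream and downstream ATXN2 gene portions) were treated 24 h at 37 °C with compounds at up to 57 uM. SteadyGlo luminescence gave expression; GF-AFC fluorescence gave viability.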
# KB-3-1 cytotox = qHTS assay for MDR1-selective chemotherapeutics: Primary screen using the parental adenocarcinoma cell KB-3-1. KB-3-1 viability, CellTiter-Glo ATP luminescence, 72 h. Potency, µM (series often up to 46.1 µM), hits mostly cytotoxic. actives 1.4% (n = 400,000). AID 1347075, 2019; also: % is scaled to controls: 0 for no effect and ±100 for the full control effect; nearly all actives have a fitted effect of over 60% in size
#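 Parental KB-3-1 adenocarcinoma cells in phenol-red-free DMEM with 10% FBS were pin-treated with compounds at several concentrations, incubated 72 h at 37 °C, and viability read by CellTiter-Glo luminescence; concentration-effect curves were fitted after normalization.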
# KB-V1 MDR tox = qHTS assay for MDR1-selective chemotherapeutics: Primary screen using the drug-selected MDR subline cells KB-V1 | KB-V1 MDR cells viability, CellTiter-Glo, 72 h | Potency, µM (doses to about 46.1 µM), actives largely listed as cytotoxic | actives 3.4% (n = 400,000); also: % is scaled to controls: 0 for no effect and ±100 for the full control effect; nearly all actives have a fitted effect of over 60% in size
#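 qHTS viability screen in drug-selected KB-V1 MDR cells: 72 h compound treatment at 37 degrees C, ATP luminescence end point.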
# The depositor's hits bear a star; i = inactive; ? = inconclusive; . = no result given. In the library only some 6.2% were active in any assay of this set; here they are far more common. Calls follow the shape of the dose curve; as a rule, active = well fitted curve in the direction sought with a large enough effect; inconclusive = small, poorly fitted or top-dose-only effect, or another doubt; inactive = no such curve, though single readings can be large; an effect the other way counts as inactive or inconclusive. Potency is read from the fitted curve at half-maximal effect.
SMILES,HT1080NT lethal,HT1080 IDH1KD tx,ATXN viability,ATXN2 expr inh,KB-3-1 cytotox,KB-V1 MDR tox
CC(=O)c1ccc(-c2nc3c4ccccc4ccn3c2C(C)=O)o1,16%,16%,?,?,?,7.3µM*
O=C(Nc1nnc(Cc2ccccc2)s1)c1ccco1,?,14%,i,27%,i,i
COc1cccc2sc(N(CCN(C)C)C(=O)/C=C/c3cccs3)nc12,-16%,?,?,.,i,i
COC(=O)CNc1c(-c2ccccn2)nc2ccc(Br)cn12,18%,8%,?,0%,i,5.2µM*
CCCn1c2ccccc2c2cnn(CC(=O)N(CCCOC(C)C)Cc3ccco3)c(=O)c21,.,.,?,?,i,?
O=C(CN1C(=O)COc2ccc(S(=O)(=O)N3CCCC3)cc21)N1CCN(c2ccccc2)CC1,.,.,.,.,i,i
COc1ccc(-n2c(CCc3ccccc3)nnc2SCC(=O)c2ccccc2)cc1,-2%,-4%,i,-14%,?,9.2µM*
O=C(C[n+]1cccc(Cl)c1)c1ccc(O)c(O)c1,.,.,.,.,?,i
Cc1c(NC(=O)COC(=O)c2cc(-c3ccc(-c4ccccc4)cc3)nc3ccccc23)c(=O)n(-c2ccccc2)n1C,?,?,?,15%,9.2µM*,4.6µM*
O=C(NCCCN1CCN(c2cccc(Cl)c2)CC1)c1ccc2nc(Cc3ccccc3)oc2c1,.,.,?,?,15µM*,?
COc1ccc(-c2cc(=O)c3ccccc3s2)cc1,-7%,-5%,i,100%,i,15µM*
CCN(CC)CCCNC(=O)c1cc(-c2ccccc2)c(N2CCCCC2)s1,?,?,i,10%,18µM*,?
CCOc1ccc(CC(=O)NCc2ccc3c(c2)CCN3C(=O)c2ccccc2)cc1OCC,.,.,.,.,i,i
CCN1C(=O)c2ccc(C(=O)NCc3ccco3)cc2C1=O,20%,15%,0.16µM*,-17%,i,i
Cc1nc2c(c(C)nn2C(C)(C)C)c(C)c1CCC(=O)Nc1ccc(Br)cc1Br,.,.,?,12%,i,i
Cc1cccc(N2CCN(Cc3ccoc3)CC2)c1C,8%,?,i,0%,i,i
Cc1cc(C)cc(OCC(=O)N(Cc2cccs2)C2CCS(=O)(=O)C2)c1 (stereo not given),-3%,-2%,i,0%,i,8.2µM*
CCOC(=O)c1ccccc1NC(=O)CSc1ncc(CO)n1Cc1ccc(C)cc1,.,.,i,-25%,i,i
CCOc1ccc(N=C2SC(C(=O)Nc3ccccc3C#N)C(N)=C2C(=O)Nc2ccc(Cl)cc2)cc1 (stereo not given),10%,9%,i,9%,i,i
COc1cc(/C=N/Nc2snc(SC)c2C#N)cc(OC)c1OC,?,4.6µM*,?,3.2µM*,?,i
CC(C)(C)c1nnc(NS(=O)(=O)c2ccccc2)s1,.,.,i,2%,.,.
COc1ccc(C2c3c(ncn(CCCO)c3=N)Oc3ccc4ccccc4c32)cc1OC (stereo not given),?,23µM*,?,?,?,i
CCN(CC)c1ccc(NC(=O)CN2CCN(S(=O)(=O)c3ccc(C(C)C)cc3)CC2)cc1,.,.,?,-7%,i,i
CC1=C(CC(=O)c2ccccc2)C(=O)c2ccccc2C1=O,?,?,i,6%,?,10µM*
COc1ccc(C(=O)NCC2Cc3cc(C)cc(-c4nc5ccccc5s4)c3O2)c(OC)c1OC (stereo not given),.,.,i,.,.,.
SMILES,HT1080NT lethal,HT1080 IDH1KD tx,ATXN viability,ATXN2 expr inh,KB-3-1 cytotox,KB-V1 MDR tox
O=C(Cn1cnc2c(oc3ccccc32)c1=O)N1CCCc2ccccc21,1%,0%,i,10%,i,4.1µM*
CCOC(=O)c1[nH]c2ccccc2c1NC(=O)c1ccccc1F,.,.,i,-16%,i,i
Cc1cc(=O)n(C)c(=O)n1CCCCOc1cccc([N+](=O)[O-])c1,-10%,-4%,i,0%,i,i
Cc1ccccc1CS(=O)(=O)c1nnc([C@H](CC(C)C)NC(=O)OC(C)(C)C)o1,11µM*,4µM*,?,?,?,i
CN(C)S(=O)(=O)c1cccc(C(=O)Nc2cc(Cl)cc(Cl)c2)c1,?,?,i,8%,i,?
COc1ccc(CN2CCN(c3ccccn3)CC2)cc1OCc1ccccc1,0%,?,i,-22%,i,9.2µM*
CCOC(=O)c1noc2nc(C)n(CC(=O)Nc3ccc(OC)c(Cl)c3)c(=O)c12,.,.,i,5%,i,i
Cc1cc2nc(SCCOC(=O)Nc3ccccc3)nc(C)c2cc1C,5%,10%,i,10%,i,21µM*
Cc1[nH]c(=O)[nH]c(=O)c1Sc1ccccc1[N+](=O)[O-],8%,17%,i,28%,i,i
Cc1ccc(S(=O)(=O)Nc2ccc3ncccc3c2[N+](=O)[O-])cc1,-3%,-5%,i,11%,18µM*,21µM*
CCCN(CCC)C(=O)CSc1nnc2cc(C)c3ccccc3n12,.,.,i,4%,i,i
Cc1ccc(CSc2nc(=O)c3c(C)cc(C)nc3n2C2CC2)cc1,.,.,.,.,i,i
COc1ccccc1-c1sc2ccccc2c1-c1ccc(OCCN2CCCCC2)cc1,?,?,.,-7%,i,i
Cc1ccnc(NC(=O)C2CCN(S(=O)(=O)c3ccc(Cl)c(C(F)(F)F)c3)CC2)c1,-5%,16%,i,5%,i,?
Cc1ccc(-c2nc(N/N=C/c3ccccc3[N+](=O)[O-])c3ccccc3n2)cc1,?,4.5µM*,?,?,i,i
NC(N)=Nc1nc(-c2ccccc2)c2ccccc2n1,-29%,18µM*,.,?,?,i
COc1ccc(Cl)cc1NC(=O)CN(C)C(=O)c1cc2c(s1)CCCC2,-8%,-20%,i,-22%,?,13µM*
CC(=NNC(=S)N1CC2CCC(CC2)C1)c1cccc(C)n1,-21%,?,?,-29%,?,?
